# Only some compounds are listed: those with a hit (about 3.8% of all), similar ones and a draw of the others.
# Nrf2 activator = activators of Nrf2 (ARE) signaling | Potency, µM (highest dose often 46.1 µM), inactives show at the top dose activation, most hits filed as activators | actives 0.31% (n = 410,000) | AREc32 ARE-luciferase reporter (MCF7-derived line), luminescence, 24 h; note: % of control where 0% means no effect; nearly all actives have a fitted effect of over 65% in size
#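 Steps: seed AREc32_Fluc cells (1000/well, 5% FBS OPTI-MEM); incubate overnight at 37 deg C; add 23 nL compound; incubate 24 hr; add Steady-Glo; hold 30 min RT; read luminescence.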
# ELG1 DNA repair = ELG1-dependent DNA repair inhibition; HEK293T ELG1-luciferase reporter, luminescence, 16 h; DNA damage induced by 5-fluorouridine; Potency, µM (titrated, usually from 46.1 µM), inactives show at the top dose activity change, negative = inhibition, most hits filed as inhibitors; actives 2.3% (n = 330,000); note: % is set by controls: 0 for no effect and ±100 for the full control effect; nearly all actives have a fitted effect of over 55% in size
#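 Step one: seed 2,000 cells per well. Step two: pin-transfer compound or DMSO alongside 5-fluorouridine. Step three: incubate 16 hr, 37 °C, 5% CO2. Step four: add ONE-Glo, wait 30 min, read luminescence.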
# Nrf2 inh = Nrf2 pathway inhibition; Potency, µM (highest dose often 46 µM), inactives show top-dose activity change, negative = inhibition, usual class: inhibitors; A549 ARE-Fluc reporter, luciferase luminescence, 18-24 h; actives 2.1% (n = 360,000); AID 504444; note: % is set by controls: 0 for no effect and ±100 for the full control effect; nearly all actives have a fitted effect of over 60% in size
#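 Quantitative HTS in A549 cells stably bearing an antioxidant response element-firefly luciferase construct. Inhibition of Nrf2-driven transcription was scored by luminescence after 18-24 h of compound exposure at 37 °C.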
# mIDH1 inhibitor = blocks human mutant IDH1 R132H enzyme. actives 0.093% (n = 390,000). AID 602179. IDH1-R132H enzyme, NADPH consumption, diaphorase/resazurin fluorescence. Potency, µM (series often up to 76.6 µM), without a hit: at the highest dose activity change, negative = inhibition, actives largely listed as inhibitors; note: % is set by controls: 0 for no effect and ±100 for the full control effect; nearly all actives have a fitted effect of over 65% in size
# Target sequence (O75874 whole entry R132H, stated change not applied): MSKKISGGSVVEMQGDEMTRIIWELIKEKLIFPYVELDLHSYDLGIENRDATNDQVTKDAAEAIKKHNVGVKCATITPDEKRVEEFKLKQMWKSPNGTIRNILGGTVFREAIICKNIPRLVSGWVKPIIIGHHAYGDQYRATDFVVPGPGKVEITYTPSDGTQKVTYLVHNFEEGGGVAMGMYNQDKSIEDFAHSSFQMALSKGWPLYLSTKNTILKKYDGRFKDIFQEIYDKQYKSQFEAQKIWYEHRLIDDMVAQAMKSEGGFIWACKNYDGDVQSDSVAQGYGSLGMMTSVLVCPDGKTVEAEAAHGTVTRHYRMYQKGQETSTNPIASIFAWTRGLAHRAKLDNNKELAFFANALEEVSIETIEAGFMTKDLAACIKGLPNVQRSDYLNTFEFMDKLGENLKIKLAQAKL
#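 IDH1-R132H (0.5 ug/mL) preincubated 30 min with compound, then NADPH (0.016 mM) and alpha-KG (2 mM) added; 80 min at RT, pH 7.5. Remaining NADPH coupled via diaphorase/resazurin to fluorescence (540/590 nm); concentration-response curves normalized to no-enzyme control.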
# A549 tox-1 = A549 cytotoxicity, counter-screen for Nrf2 inhibitors. A549 ARE-Fluc cells, CellTiter-Fluor viability, 18-24 h. Potency, µM (doses to about 46 µM), for inactives: at the highest dose activity change, negative = cytotoxicity, actives largely listed as inhibitors. actives 0.16% (n = 390,000). AID 504648; note: % is set by controls: 0 for no effect and ±100 for the full control effect
#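 Cytotoxicity counterscreen: CellTiter-Fluor fluorescence was measured in A549 ARE_Fluc cells after 18-24 h of compound exposure in a concentration series. The subsequent BugLite luminescent read reports ARE-luciferase activity.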
# FLuc enzyme inh = counter-screen for Nrf2 inhibitors: firefly luciferase enzyme inhibition; actives 4% (n = 1,400); Potency, µM (series often up to 57.5 µM), for the others: at the top dose activity change, negative = inhibition, hits mostly inhibitors; purified firefly luciferase, luminescence inhibition; shares compounds with Nrf2 inh; note: % is set by controls: 0 for no effect and ±100 for the full control effect; nearly all actives have a fitted effect of over 65% in size
# A549 tox-2 = toxic to A549 ARE-Fluc cells in Nrf2 counterscreen; AID 720523; actives 2% (n = 1,400); shares compounds with Nrf2 inh; A549 ARE-Fluc cells, cytotoxicity counterscreen; Potency, µM (titrated, usually from 46.1 µM), without a hit: top-dose activity change, negative = cytotoxicity, hits mostly inhibitors;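 note: cells exposed to compounds for 18 to 24 hours; % is set by controls: 0 for no effect and ±100 for the full control effect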
# Nrf2 ARE inh = reduces Nrf2 ARE reporter signal in A549 cells; Potency, µM (highest dose often 46.1 µM), inactives show at the highest dose activity change, negative = inhibition, usual class: inhibitors; actives 74% (n = 1,400); A549 ARE-firefly luciferase reporter, luminescence; shares compounds with Nrf2 inh; AID 720524; note: % is set by controls: 0 for no effect and ±100 for the full control effect; nearly all actives have a fitted effect of over 65% in size
# * hit, by the source's call; u = inconclusive; x = not tested or not shown; [ ] = another dose, or the depositor's remark. Calls come from the whole dose curve; as a rule, active = well fitted curve in the direction sought with a large enough effect; inconclusive = small, poorly fitted or top-dose-only effect, or another doubt; inactive = no such curve, though single readings can be large; an effect the other way counts as inactive or inconclusive. Potency is the fitted concentration of half-maximal effect.
SMILES,Nrf2 activator,ELG1 DNA repair,Nrf2 inh,mIDH1 inhibitor,A549 tox-1,FLuc enzyme inh,A549 tox-2,Nrf2 ARE inh
Cc1ccc(S(=O)(=O)N2CCc3ccccc3CC2)cc1,2.9%,x,8.2µM*,-6.3%,-1.8%,2.8%,-1.7%,4.11µM*
Cc1ccc(C)c(S(=O)(=O)NCc2ccncc2)c1,-0.6%,u,u,5.6%,-12.0%,x,x,x
Cc1cc(C(=O)NC2CCCc3c2cnn3-c2ccc(C)c(C)c2)n(C)n1 (stereo not drawn),-0.6%,1.4%,0.206µM*,2.6%,-21.3%,-6.7%,-10.9%,0.0231µM*
CC(=O)Nc1cccc(-c2csc(C(C)(NC(C)=O)c3ccccc3)n2)c1 (stereo not drawn),0.7%,x,x,x,x,x,x,x
Cc1ccc(C(=O)NNC(=O)CCCN2C(=O)/C(=C/c3ccccc3Cl)SC2=S)cc1,-1.4%,-7.2%,9.2µM*,0.8%,u,u,-4.1%,u
CCOC(=O)C1CCCN(C(=O)Cn2ncc3c(C)n(Cc4ccccc4Cl)c(C)c3c2=O)C1 (stereo not drawn),0.7%,x,u,14.5%,-1.8%,x,x,x
O=c1c2ccccc2nc2n1CCN2Cc1ccc(Cl)cc1,4.5%,-18.8%,5.8µM*,2.0%,-21.2%,-15.5%,-12.5%,4.11µM*
COc1ccc(NC(=O)/C(C#N)=C/c2c(C)nn(-c3ccc(F)cc3)c2Cl)cc1Cl,3.1%,8.4%,-1.5%,-0.9%,1.0%,x,x,x
Cc1cc(C(N)=O)c2ccccc2n1,0.0%,-12.6%,4.1%,7.1%,1.9%,x,x,x
C[C@]12C=CC(=O)C=C1CC[C@@H]1[C@@H]2[C@@H](O)C[C@@]2(C)[C@H]1CC[C@]2(O)C(=O)CO,0.1%,2.5%,0.058µM*,12.0%,-10.6%,2.8%,-2.0%,0.0731µM*
Cc1cc(OCC(=O)Nc2ccncc2)cc(C)c1Br,0.0%,u,9.2µM*,7.1%,-7.7%,-9.5%,11.0%,8.2µM*
COc1cc(C2CC(=O)c3c([nH]c(C(=O)OCCOC(C)C)c3C)C2)cc(OC)c1OC (stereo not drawn),-0.6%,10.3µM*,4.61µM*,-2.5%,u,2.9%,-12.3%,9.2µM*
COc1ccc(Br)cc1CNC(=O)CN1C(=O)c2cccnc2Oc2ccc(C)cc21,0.5%,x,-11.0%,-3.1%,4.6%,x,x,x
CCOc1nc(Nc2ccc(F)cc2)nc(N2CCN(c3ccc(OC)cc3)CC2)n1,0.4%,u,x,2.2%,-1.3%,x,x,x
O=C(Nc1ccc(S(=O)(=O)Nc2ccc(F)cc2)cc1)c1ccc(CN2CCOCC2)cc1,3.9%,u,3.66µM*,2.9%,-17.9%,-3.6%,-7.6%,x
C[n+]1ccccc1/C=C/c1c(F)cccc1F,-0.6%,1.9%,2.59µM*,-12.6%,u,1.3%,-29.8%,2.06µM*
CC(=O)Nc1ccc(NC(=O)c2c(C)nn(Cc3ccccc3Cl)c2C)cc1,-0.2%,15.2%,-6.9%,-0.8%,2.0%,x,x,x
Cc1ccc(S(=O)(=O)N2CCN(C(=O)C3CCN(c4ncnc5sc(C)c(C)c45)CC3)CC2)c(C)c1,0.3%,x,8.2µM*,-0.4%,-10.3%,3.4%,-13.7%,11.6µM*
CC1CCCCC1NS(=O)(=O)c1ccc(S(=O)(=O)NCc2ccncc2)cc1 (stereo not drawn),-0.5%,u,2.31µM*,0.0%,-14.4%,0.7%,-10.6%,3.66µM*
CCCOc1ccc(C(=O)Nc2cc(S(=O)(=O)N3CCOCC3)ccc2N2CCN(CC)CC2)cc1OC,0.1%,x,13.9%,20.6%,4.4%,x,x,x
Cc1nc2ccc(NC(=O)c3ccc(Cl)c(S(=O)(=O)N(C)c4ccccc4)c3)cc2s1,-0.8%,u,3.26µM*,-5.6%,-23.4%,-15.9%,-15.4%,u
CCOc1ccc(S(=O)(=O)NCc2ccncc2)cc1,0.4%,u,0.411µM*,2.9%,-29.4%,-0.1%,-9.4%,0.651µM*
Clc1ccc(/C=C/c2ccncc2)cc1Cl,x,x,x,x,x,0.0%,-39.4%,u
COC(=O)c1ccc(NC(=O)CC2C(=O)N(c3cccc(C)c3)C(=O)N2C2CCCC2)cc1 (stereo not drawn),6.2%,x,u,-15.7%,-4.5%,x,x,x
CC(=O)O[C@]1(C(C)=O)CCC2C3C=C(C)C4=CC(=O)CC[C@]4(C)C3CC[C@@]21C (stereo partly drawn),0.4%,u,0.259µM*,0.0%,-6.7%,-11.1%,-8.3%,1.16µM*
SMILES,Nrf2 activator,ELG1 DNA repair,Nrf2 inh,mIDH1 inhibitor,A549 tox-1,FLuc enzyme inh,A549 tox-2,Nrf2 ARE inh
C=CCN1c2ccccc2[C@]23C[C@@H](C(=O)OC)N(C(=O)c4ccc(Br)cc4)C2=NC(C(=O)OC)=C(C(=O)OC)[C@H]13,0.0%,u,u,-12.1%,u,x,x,x
COc1ccc(S(=O)(=O)n2nc(OC(=O)c3ccc(C)cc3)cc2N)cc1,-1.9%,0.7%,0.581µM*,-1.2%,-14.4%,-23.0%,4.8%,x
CCc1nn(Cc2c(C)cc(C)cc2C)c(=O)c2cc3cc(C)ccc3n12,-0.9%,x,14.2%,6.0%,1.0%,x,x,x
Cc1nnsc1C(=O)NC1CCCc2c1cnn2-c1ccc(C(C)(C)C)cc1 (stereo not drawn),-0.6%,1.9%,2.06µM*,-4.3%,u,u,-12.8%,x
Cc1onc(-c2c(F)cccc2Cl)c1C(=O)Nc1nnc(C(F)(F)F)s1,4.9%,-18.3%,1.46µM*,11.2%,u,-1.7%,-9.0%,0.116µM*
COc1ccc(OC)c(CCNC(=O)CS(=O)(=O)Cc2nc(-c3cccc(Cl)c3)oc2C)c1,-0.6%,x,u,4.4%,-2.8%,x,x,x
Cc1cc(S(=O)(=O)NCc2ccncc2)c(C)cc1Br,0.0%,u,4.11µM*,5.4%,-7.8%,-0.9%,-4.0%,u
Cc1cc(O)c(Sc2ncn[nH]2)cc1NS(=O)(=O)c1ccc(Cl)cc1,3.2%,-3.1%,6.4%,9.0%,0.0%,x,x,x
CN(C)c1ccc(/C=C/C(=O)c2ccc(O)cc2)cc1,17.3%,x,5.17µM*,5.4%,4.3%,0.213µM*,0.6%,2.31µM*
O=C(Nc1ccc(N2CCOCC2)cc1)c1ccc(Cl)c(S(=O)(=O)N2CCCCC2)c1,0.4%,u,4.11µM*,-8.5%,-7.3%,-2.3%,-2.7%,5.17µM*
COc1ccccc1CNC(=O)CCn1nc(C)c2c(C)n(-c3ccccc3)nc2c1=O,-0.5%,x,-4.3%,-10.6%,14.6%,x,x,x
Cc1ccc(S(=O)(=O)NCc2ccncc2)cc1,2.0%,u,2.59µM*,7.3%,-5.5%,2.7%,-7.0%,18.4µM*
Cc1cc(C)c2c(N)c3cccc(C)c3nc2n1,-2.3%,u,7.31µM*,2.3%,-9.3%,-12.3%,-1.7%,3.26µM*

# Source: PubChem (National Center for Advancing Translational Sciences (NCATS))
